Of roughly 7,900 targets only a part is listed; those with a hit were picked by preference. About 0.6% of all pairs of compound and target were hits.
How the values were obtained:
Assay in all cases: log2 fold change, soluble protein after heating vs DMSO (PISA); higher = thermal stabilisation; K562 cells, 10 uM, 30 min; active = over 0.2 and 3.5 SD of the protein, either way, in both replicates (recomputed)
[1] = compound: CS(=O)(=O)c1ccc(-c2cnc(N)c(C(=O)Nc3ccccc3)n2)cc1
How it was run: (§1)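 K562 cells at 2×10^6 cells/mL were treated for 30 min with 10 μM compound, and aliquots were heated for 3 min over 48°C-58°C before pooling. Extraction used PBS with 0.5% NP-40 at 4°C, and soluble protein was the supernatant after 21,000xg for 90 min, measured by TMTpro 16plex LC-MS/MS with channel sums equalised. Thermal stability values, relative to control samples and from duplicates, are log2 fold changes.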

crizotinib = compound: C[C@@H](Oc1cc(-c2cnn(C3CCNCC3)c2)cnc1N)c1c(Cl)ccc(F)c1Cl [crizotinib]
How it was run: as §1

[2] = compound: C[C@@H]1COCCN1C2=NC(=NC(=C2)C3(CC3)S(=O)(=O)C)C4=C5C=CNC5=CC=C4
How it was run: as §1

[3] = compound: C[C@H](C1=CC=C(C=C1)C(=O)NC2=C3C=CNC3=NC=C2)N
How it was run: as §1

duvelisib = compound: C[C@H](Nc1ncnc2nc[nH]c12)c1cc2cccc(Cl)c2c(=O)n1-c1ccccc1 [duvelisib]
How it was run: as §1

gandotinib = compound: Cc1cc(Nc2cc(CN3CCOCC3)c3nc(C)c(Cc4ccc(Cl)cc4F)n3n2)n[nH]1 [gandotinib]
How it was run: as §1

tozasertib = compound: Cc1cc(Nc2cc(N3CCN(C)CC3)nc(Sc3ccc(NC(=O)C4CC4)cc3)n2)n[nH]1 [tozasertib]
How it was run: as §1

[4] = compound: Cc1cc(SCc2sc(-c3ccc(C(F)(F)F)cc3)nc2C)ccc1OCC(=O)O
How it was run: as §1

doramapimod = compound: Cc1ccc(-n2nc(C(C)(C)C)cc2NC(=O)Nc2ccc(OCCN3CCOCC3)c3ccccc23)cc1 [doramapimod]
How it was run: as §1

ispinesib = compound: Cc1ccc(C(=O)N(CCCN)[C@@H](c2nc3cc(Cl)ccc3c(=O)n2Cc2ccccc2)C(C)C)cc1 [ispinesib]
How it was run: as §1

bafetinib = compound: Cc1ccc(NC(=O)c2ccc(CN3CC[C@H](N(C)C)C3)c(C(F)(F)F)c2)cc1Nc1nccc(-c2cncnc2)n1 [bafetinib]
How it was run: as §1

[5] = compound: Cc1cccc(CC(=O)N2CCc3c2ccc(-c2cn(C)c4ncnc(N)c24)c3F)n1
How it was run: as §1

nilotinib = compound: Cc1cn(-c2cc(NC(=O)c3ccc(C)c(Nc4nccc(-c5cccnc5)n4)c3)cc(C(F)(F)F)c2)cn1 [nilotinib]
How it was run: as §1

[6] = compound: Cc1nc(Nc2n[nH]c3c2CN(C(=O)N[C@H](CN(C)C)c2ccccc2)C3(C)C)c2sccc2n1
How it was run: as §1

dasatinib = compound: Cc1nc(Nc2ncc(C(=O)Nc3c(C)cccc3Cl)s2)cc(N2CCN(CCO)CC2)n1 [dasatinib]
How it was run: as §1

[7] = compound: Cc1ncc(-c2ccnc(Nc3ccc(S(C)(=O)=O)cc3)n2)n1C(C)C
How it was run: as §1

[8] = compound: Cn1cc(-c2ccc3c(c2)CCN3C(=O)Cc2cccc(C(F)(F)F)c2)c2c(N)ncnc21
How it was run: as §1

[9] = compound: Cn1cc(-c2ccc3nnc(C(F)(F)c4ccc5ncccc5c4)n3n2)cn1
How it was run: as §1

tipifarnib = compound: Cn1cncc1[C@@](N)(c1ccc(Cl)cc1)c1ccc2c(c1)c(-c1cccc(Cl)c1)cc(=O)n2C [tipifarnib]
How it was run: as §1

mubritinib = compound: FC(F)(F)c1ccc(/C=C/c2nc(COc3ccc(CCCCn4ccnn4)cc3)co2)cc1 [mubritinib]
How it was run: as §1

Measured: log2 fold change

SLC25A39 (UniProt Q9BZJ4)
Sequence of UniProt Q9BZJ4 (Q9BZJ4 whole entry, looked up): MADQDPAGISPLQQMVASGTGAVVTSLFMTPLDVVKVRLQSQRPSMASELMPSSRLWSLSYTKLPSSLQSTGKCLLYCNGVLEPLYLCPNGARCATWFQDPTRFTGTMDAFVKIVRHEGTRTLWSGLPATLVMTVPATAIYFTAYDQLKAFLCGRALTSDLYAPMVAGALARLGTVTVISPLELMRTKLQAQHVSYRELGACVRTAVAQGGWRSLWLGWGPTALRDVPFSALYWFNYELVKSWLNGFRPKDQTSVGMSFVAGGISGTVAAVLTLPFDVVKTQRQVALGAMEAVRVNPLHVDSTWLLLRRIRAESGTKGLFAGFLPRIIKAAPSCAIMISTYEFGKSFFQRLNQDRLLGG
inactive: [1] -0.029 | crizotinib -0.025 | [2] 0.14 | [3] -0.165 | duvelisib 0.044 | gandotinib 0.075 | tozasertib 0.269 | [4] -0.08 | doramapimod -0.079 | ispinesib -0.523 | bafetinib -0.182 | [5] -0.397 | nilotinib -0.136 | [6] -0.119 | dasatinib -0.035 | [7] 0.035 | [8] 0.081 | [9] 0.092 | tipifarnib 0.009 | mubritinib 0.104

SNRNP27 (UniProt Q8WVK2)
Sequence of UniProt Q8WVK2 (Q8WVK2 whole entry, looked up): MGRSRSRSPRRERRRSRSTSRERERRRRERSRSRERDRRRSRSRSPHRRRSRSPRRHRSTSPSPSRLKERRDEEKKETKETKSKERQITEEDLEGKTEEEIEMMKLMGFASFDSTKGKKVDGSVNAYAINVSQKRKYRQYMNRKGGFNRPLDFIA
active: [6] -0.487
inactive: [1] 0.002 | crizotinib 0.038 | [2] -0.069 | [3] 0.072 | duvelisib 0.041 | gandotinib 0.013 | tozasertib -0.084 | [4] -0.065 | doramapimod -0.056 | ispinesib -0.119 | bafetinib -0.015 | [5] -0.079 | nilotinib 0.087 | dasatinib 0.045 | [7] -0.064 | [8] -0.078 | [9] 0.031 | tipifarnib 0.032 | mubritinib 0.059

SPART (UniProt Q8N0X7)
Sequence of UniProt Q8N0X7 (Q8N0X7 whole entry, looked up): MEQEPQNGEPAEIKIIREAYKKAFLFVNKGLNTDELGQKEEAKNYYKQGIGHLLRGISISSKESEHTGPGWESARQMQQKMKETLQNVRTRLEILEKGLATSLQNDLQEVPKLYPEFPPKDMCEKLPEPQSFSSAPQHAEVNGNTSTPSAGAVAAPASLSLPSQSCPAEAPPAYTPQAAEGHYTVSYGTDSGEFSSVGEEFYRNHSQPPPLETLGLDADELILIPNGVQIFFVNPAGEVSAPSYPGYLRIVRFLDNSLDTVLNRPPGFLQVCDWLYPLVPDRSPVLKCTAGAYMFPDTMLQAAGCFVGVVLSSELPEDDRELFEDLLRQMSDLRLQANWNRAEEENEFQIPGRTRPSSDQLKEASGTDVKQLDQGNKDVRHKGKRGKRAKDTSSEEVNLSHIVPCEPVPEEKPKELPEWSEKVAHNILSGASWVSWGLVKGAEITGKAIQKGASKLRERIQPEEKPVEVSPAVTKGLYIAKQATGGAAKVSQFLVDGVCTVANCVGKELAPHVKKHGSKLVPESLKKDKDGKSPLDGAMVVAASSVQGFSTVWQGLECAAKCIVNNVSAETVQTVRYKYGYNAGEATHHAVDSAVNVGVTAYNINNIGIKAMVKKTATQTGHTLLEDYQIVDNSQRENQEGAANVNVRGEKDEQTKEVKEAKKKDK
inactive: [1] 0.006 | crizotinib -0.107 | [2] 0.056 | [3] 0.101 | duvelisib 0.053 | gandotinib -0.088 | tozasertib 0.044 | [4] 0.055 | doramapimod 0.014 | ispinesib -0.001 | bafetinib -0.041 | [5] -0.024 | nilotinib -0.047 | [6] -0.006 | dasatinib -0.117 | [7] 0.051 | [8] -0.025 | [9] 0.059 | tipifarnib -0.077 | mubritinib 0.063

SLC9A6 isoform 2 (UniProt Q92581)
Sequence of UniProt Q92581 (Q92581 whole entry, looked up): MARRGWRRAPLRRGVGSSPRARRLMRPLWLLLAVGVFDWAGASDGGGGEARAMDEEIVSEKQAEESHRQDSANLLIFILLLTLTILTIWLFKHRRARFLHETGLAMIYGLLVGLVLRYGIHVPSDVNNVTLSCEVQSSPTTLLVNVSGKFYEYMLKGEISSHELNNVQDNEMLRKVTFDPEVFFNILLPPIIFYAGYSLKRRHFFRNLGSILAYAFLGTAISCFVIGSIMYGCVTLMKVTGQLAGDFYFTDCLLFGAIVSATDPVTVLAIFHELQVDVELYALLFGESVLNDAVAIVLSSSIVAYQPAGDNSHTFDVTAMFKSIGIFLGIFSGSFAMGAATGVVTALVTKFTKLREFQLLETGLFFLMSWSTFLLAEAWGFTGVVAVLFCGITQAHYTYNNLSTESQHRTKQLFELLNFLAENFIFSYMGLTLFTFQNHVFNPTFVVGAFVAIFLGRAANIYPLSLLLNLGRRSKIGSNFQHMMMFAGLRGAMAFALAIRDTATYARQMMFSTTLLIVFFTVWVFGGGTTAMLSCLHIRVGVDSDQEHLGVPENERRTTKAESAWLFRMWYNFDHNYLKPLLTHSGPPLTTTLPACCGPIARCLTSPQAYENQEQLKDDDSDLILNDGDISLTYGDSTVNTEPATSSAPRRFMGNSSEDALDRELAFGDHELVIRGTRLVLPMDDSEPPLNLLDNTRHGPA
active: ispinesib -0.331
inactive: [1] 0.028 | crizotinib 0.048 | [2] 0.022 | [3] -0.005 | duvelisib 0.079 | gandotinib -0.105 | tozasertib -0.024 | [4] -0.067 | doramapimod 0 | bafetinib -0.049 | [5] 0.012 | nilotinib 0.039 | [6] 0.011 | dasatinib 0.017 | [7] -0.002 | [8] -0.019 | [9] 0.026 | tipifarnib 0.047 | mubritinib 0.033

SLC38A9 (UniProt Q8NBW4)
Sequence of UniProt Q8NBW4 (Q8NBW4 whole entry, looked up): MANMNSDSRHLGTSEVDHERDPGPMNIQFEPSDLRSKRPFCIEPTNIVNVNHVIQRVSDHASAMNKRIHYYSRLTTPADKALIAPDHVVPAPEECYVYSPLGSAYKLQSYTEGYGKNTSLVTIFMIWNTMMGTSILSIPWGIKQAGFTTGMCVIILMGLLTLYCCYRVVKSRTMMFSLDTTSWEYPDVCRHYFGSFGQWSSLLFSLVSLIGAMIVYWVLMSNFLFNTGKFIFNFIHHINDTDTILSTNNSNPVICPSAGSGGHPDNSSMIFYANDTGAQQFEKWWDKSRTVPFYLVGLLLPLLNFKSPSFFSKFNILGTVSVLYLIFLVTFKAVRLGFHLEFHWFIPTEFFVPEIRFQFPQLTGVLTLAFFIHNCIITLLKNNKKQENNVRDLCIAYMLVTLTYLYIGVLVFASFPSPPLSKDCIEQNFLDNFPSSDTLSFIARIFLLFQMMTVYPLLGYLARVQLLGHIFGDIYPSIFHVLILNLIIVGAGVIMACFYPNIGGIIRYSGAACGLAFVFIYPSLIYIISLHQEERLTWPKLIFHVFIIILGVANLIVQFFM
active: ispinesib -0.474
inactive: [1] 0.165 | crizotinib -0.201 | [2] 0.052 | [3] 0.003 | duvelisib 0.081 | gandotinib -0.018 | tozasertib 0.001 | [4] -0.058 | doramapimod 0.067 | bafetinib -0.022 | [5] -0.04 | nilotinib 0.02 | [6] 0.05 | dasatinib 0.094 | [7] -0.081 | [8] -0.017 | [9] -0.034 | tipifarnib 0.038 | mubritinib 0.046

STAM2 (UniProt O75886)
inactive: [1] 0.114 | crizotinib -0.008 | [2] 0.041 | [3] -0.049 | duvelisib -0.031 | gandotinib -0.126 | tozasertib 0.054 | [4] 0.028 | doramapimod -0.022 | ispinesib -0.049 | bafetinib -0.067 | [5] 0.014 | nilotinib 0.007 | [6] -0.077 | dasatinib 0.044 | [7] -0.008 | [8] 0.016 | [9] 0.009 | tipifarnib -0.012 | mubritinib 0.019

TANK (UniProt Q92844)
Sequence of UniProt Q92844 (Q92844 whole entry, looked up): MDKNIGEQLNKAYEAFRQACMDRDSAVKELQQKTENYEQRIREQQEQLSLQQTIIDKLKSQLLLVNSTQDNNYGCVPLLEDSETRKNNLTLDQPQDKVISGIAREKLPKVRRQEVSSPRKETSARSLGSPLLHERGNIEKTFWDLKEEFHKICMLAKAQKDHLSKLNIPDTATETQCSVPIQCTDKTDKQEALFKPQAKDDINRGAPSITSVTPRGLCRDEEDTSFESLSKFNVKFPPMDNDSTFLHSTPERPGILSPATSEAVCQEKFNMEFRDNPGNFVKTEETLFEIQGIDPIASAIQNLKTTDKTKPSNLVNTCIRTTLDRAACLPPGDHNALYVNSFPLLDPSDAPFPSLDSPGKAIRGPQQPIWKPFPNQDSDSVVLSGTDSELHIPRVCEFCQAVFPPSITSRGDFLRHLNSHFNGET
active: [6] 0.337
inactive: [1] -0.032 | crizotinib 0.287 | [2] -0.021 | [3] 0.069 | duvelisib 0.038 | gandotinib 0.135 | tozasertib 0.112 | [4] 0.091 | doramapimod -0.015 | ispinesib -0.064 | bafetinib -0.049 | [5] -0.106 | nilotinib 0.054 | dasatinib -0.025 | [7] 0.082 | [8] -0.021 | [9] -0.036 | tipifarnib -0.016 | mubritinib 0.03

STARD9 (UniProt Q9P2P6)
inactive: [1] 0.144 | crizotinib 0.141 | [2] 0.012 | [3] 0.049 | duvelisib -0.06 | gandotinib 0.04 | tozasertib 0.013 | [4] 0.028 | doramapimod 0.074 | ispinesib -0.146 | bafetinib 0.012 | [5] -0.029 | nilotinib 0.016 | [6] 0.157 | dasatinib 0.091 | [7] 0.002 | [8] 0.076 | [9] 0.047 | tipifarnib 0.07 | mubritinib 0.129

From the supplement of paper PMC10849652
